The panel holds about 79,000 compounds, 15% with a hit somewhere; the sample as a whole holds those more often. A number with no mark means an inactive call. Activity calls are given as the source filed them. Cut-off read from the data, not from the text of the source: active = growth inhibition above about 70%; inactive = the rest.
What was measured:
[1] = NCI Yeast Anticancer Drug Screen. Data for the rad50 strain (AID 155);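 note: 0% = growth of vehicle-only cultures of the same strain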; settings: S. cerevisiae rad50 strain growth inhibition, hits give high values
How it was run: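 Genetically altered yeast (DNA repair pathway); compound treatment; growth inhibition vs vehicle ctrl.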

[2] = NCI Yeast Anticancer Drug Screen. Data for the mec2-1 strain (AID 157); settings: S. cerevisiae mec2-1 strain, hits give high values
How it was run: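 Each compound was tested on mec2-1 yeast, a strain altered in DNA damage repair or cell cycle control. Growth inhibition is reported relative to vehicle.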

[3] = NCI Yeast Anticancer Drug Screen. Data for the sgs1 mgt1 strain (AID 161);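 note: 0% = growth of cultures given vehicle only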; settings: S. cerevisiae sgs1 mgt1 strain, hits give high values
How it was run: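 Genetically altered yeast, compound exposure, growth inhibition relative to vehicle.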

[4] = NCI Yeast Anticancer Drug Screen. Data for the cln2 rad14 strain (AID 165);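 note: 0% = growth equal to vehicle treated cultures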; settings: S. cerevisiae cln2 rad14 strain, hits give high values
How it was run: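 Test compounds were added to cln2 rad14 yeast cultures; inhibition of growth was then determined by comparison with vehicle treatment.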

[5] = NCI Yeast Anticancer Drug Screen. Data for the bub3 strain (AID 167); settings: S. cerevisiae bub3 mutant strain, hits give high values
How it was run: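 Yeast carrying a defined mutation is treated with each compound, and growth is compared with that of vehicle-exposed cells to give inhibition.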

[6] = NCI Yeast Anticancer Drug Screen. Data for the mlh1 rad18 strain (AID 175); settings: S. cerevisiae mlh1 rad18 strain growth inhibition, hits give high values
How it was run: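 Inhibition values reflect reduced growth of mutant yeast versus vehicle-treated controls following compound exposure; the mutations affect DNA damage repair.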

[7] = at 5.0 µM (retest, dose inferred, filed as 0.5)
[8] = at 50.0 µM (retest, dose inferred, filed as 5.0)

Row | SMILES | growth inhibition [1, 7] | growth inhibition [1, 8] | growth inhibition ([1]; at 50.0 µM) | growth inhibition [2, 7] | growth inhibition [2, 8] | growth inhibition ([2]; at 50.0 µM) | growth inhibition [3, 7] | growth inhibition [3, 8] | growth inhibition ([3]; at 50.0 µM) | growth inhibition [4, 7] | growth inhibition [4, 8] | growth inhibition ([4]; at 50.0 µM) | growth inhibition [5, 7] | growth inhibition [5, 8] | growth inhibition ([5]; at 50.0 µM) | growth inhibition [6, 7] | growth inhibition [6, 8] | growth inhibition ([6]; at 50.0 µM)
1 | Cc1ccc(-c2c(C#N)c(-c3ccc(Cl)cc3)c(C#N)c(=O)n2NS(=O)(=O)c2ccccc2)cc1 | 38% | 50% | 63.2% | 34% | 59% | 71% (active) | 28% | 58% | 69% | 53% | 60% | 63.6% | 52% | 64% | 71% (active) | 31% | 49% | 74.3% (active)
2 | CC1=CCCc2c1cc1ccc3cccc4ccc2c1c34 | 8% | -6% | 49.5% | -7% | -8% | 79.7% (active) | -4% | 16% | 94.2% (active) | -2% | -8% | 28.1% | -5% | -10% | 91.2% (active) | -11% | -6% | 89.8% (active)
3 | COC1=CC2=CCC3C(CCC4(C)C(C(C)=O)CCC34)C2(C)CC1 (stereo not given) | -8% | 5% | 42.5% | -7% | 4% | 13% | -1% | 40% | 49% | -2% | 14% | 0.75% | -17% | -5% | 47.6% | -12% | -2% | 51.1%
4 | COc1ccc(N2C(=O)C(=O)C(C(C)=O)C2=O)cc1 (stereo not given) | -1% | 0% | 99.2% (active) | -2% | 6% | 99.3% (active) | 1% | 2% | 99.4% (active) | -4% | 7% | 99% (active) | 1% | 3% | 99.3% (active) | -8% | 4% | 99.2% (active)
5 | NNC(=O)c1ccccc1SSc1ccccc1C(=O)NN | 82% (active) | 99% (active) | 99.3% (active) | 81% (active) | 99% (active) | 99.7% (active) | 74% (active) | 99% (active) | 99.7% (active) | 51% | 99% (active) | 98.7% (active) | 98% (active) | 99% (active) | 99.1% (active) | 71% (active) | 99% (active) | 99.4% (active)

Source: PubChem BioAssay (NCI)
